# Rows were chosen to be rich in hits. Some 2.4% of all compounds tested hit in one or more screens of this group.
# POLI inh: DNA polymerase iota (human) inhibition | Potency, µM (highest dose often 115 µM), inactives show at the highest dose activity, negative = inhibition, usual class: inhibitors | Pol iota fluorescent replication assay, 10 min | AID 588590 | 390,000 compounds, 1% hits | Q9UNA4; note: potency is the fitted concentration of half-maximal effect
#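 Pol iota at 10 nM preincubated 15 min with compounds at room temperature; reaction started with fluorescent substrate, 50 nM final. Fluorescence read kinetically at 0 and 10 min; buffer-only wells as negative control.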
# WRN helicase inh-1: blocks human WRN helicase; Q14191; WRN helicase unwinding, fluorescent forked duplex, kinetic; Potency, µM (series often up to 114 µM), for the others: at the highest dose activity change, negative = inhibition, usual class: inhibitors; 360,000 compounds, 0.46% hits; AID 651768; note: potency is the fitted concentration of half-maximal effect; % is set by controls: 0 for no effect and ±100 for the full control effect; nearly all actives have a fitted effect of over 55% in size
#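 Enzyme (20 nM final) and test compound sit together 15 min at room temperature before substrate addition. Substrate is a single-forked duplex oligonucleotide (100 nM) labelled with fluorophore and quencher, with 2 mM ATP; helicase unwinding raises red fluorescence, read kinetically.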
# FEN1 inhibitor: human FEN1 inhibition; Potency, µM (doses to about 114 µM), inactives show at the highest dose activity change, negative = inhibition, hits mostly inhibitors; Recombinant FEN1 flap cleavage, fluorescence, 15 min; P39748; 390,000 compounds, 0.35% hits; note: potency is the fitted concentration of half-maximal effect; % is set by controls: 0 for no effect and ±100 for the full control effect; nearly all actives have a fitted effect of over 65% in size
#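 Read-out was taken twice, immediately and after 15 min, following addition of 50 nM substrate to 10 nM FEN1 that had sat with test compound for 15 min at room temperature. Curves came from a four-parameter Hill model.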
# Pol beta inh-1: DNA polymerase beta (human) inhibition | P06746 | Pol beta primer extension/strand displacement, fluorescence kinetic | Potency, µM (titrated, usually from 114 µM), for the others: top-dose activity change, negative = inhibition, actives largely listed as inhibitors | 340,000 compounds, 1.3% hits | AID 485314; note: potency is the fitted concentration of half-maximal effect; % is set by controls: 0 for no effect and ±100 for the full control effect
#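 Homogeneous kinetic assay of primer extension and strand displacement by 10 nM Pol beta, preincubated 15 min at room temperature with compound before 50 nM substrate (final) was added. Read at 0 and 10 min; four-parameter Hill fit.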
# POLK inh: DNA polymerase kappa (human) inhibition; purified Pol kappa, fluorescent DNA synthesis assay, 10 min; Potency, µM (top dose mostly 107 µM), inactives show at the top dose activity, negative = inhibition, actives largely listed as inhibitors; 400,000 compounds, 0.53% hits; AID 588579; note: potency is the fitted concentration of half-maximal effect; % is set by controls: 0 for no effect and ±100 for the full control effect
#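 First, compounds were pin-transferred onto 10 nM Pol kappa. After 15 min at room temperature, substrate was added to 50 nM final. Fluorescence was then measured kinetically at 0 and 10 min.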
# Pol eta inh-1: inhibitors of human DNA polymerase eta. Q9Y253. 390,000 compounds, 1.2% hits. recombinant Pol eta, fluorescent DNA replication assay. Potency, µM (highest dose often 114 µM), for the others: at the highest dose activity change, negative = inhibition, most hits filed as inhibitors; note: potency is the fitted concentration of half-maximal effect; % is set by controls: 0 for no effect and ±100 for the full control effect
#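 Pol eta at 10 nM preincubated with compounds 15 min at room temperature; reaction started with fluorescent substrate (50 nM final) and read kinetically at 0 and 10 min.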
# Pol beta inh-2: Inhibitors of human DNA polymerase beta, hit validation; Potency, µM, most hits filed as inhibitors; shares compounds with Pol beta inh-1; Pol beta primer extension/strand displacement, fluorescence kinetic; AID 540280; 250 compounds, 87% hits; calls by dose curve; note: potency is the fitted concentration of half-maximal effect
# Klenow inh: inhibits Klenow fragment polymerase in counter-screen. Klenow exo- polymerase counter-screen, fluorescent DNA substrate. AID 540300. shares compounds with Pol beta inh-1. 250 tested, under 10 active. activity change, negative = inhibition, % at 57.1 µM
# HIV RT inh: counter-screen for DNA polymerase beta inhibitors: HIV-1 RT inhibition; shares compounds with Pol beta inh-1; HIV-1 RT polymerase activity, counter-screen; activity % (negative = inhibition, positive = activation), % at 57.1 µM; 250 tested, under 10 active
# POLB valid: validation of human DNA polymerase beta inhibitors. shares compounds with Pol beta inh-1. radiolabeled primer extension gel assay, phosphorimager. inhibition, % at 10 µM. 110 compounds, 91% hits. AID 540325;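 active = inhibition at 10 µM of 30% or more; inconclusive = no clear call, values can overlap the other calls; inactive = inhibition at 10 µM under 30%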
# TbPGK inh: validation of Trypanosoma brucei phosphoglycerate kinase inhibitors. shares compounds with POLK inh. TbPGK coupled GAPDH assay, Kinase-Glo luminescence. Potency, µM (highest dose often 57.5 µM), for the others: at the highest dose activity change, negative = inhibition, most hits filed as inhibitors. 500 compounds, 79% hits. AID 686980; note: potency is the fitted concentration of half-maximal effect; % is set by controls: 0 for no effect and ±100 for the full control effect; nearly all actives have a fitted effect of over 65% in size
# Pol iota confirm: Human Pol iota inhibitor confirmatory assay; shares compounds with POLK inh; Potency, µM, usual class: inhibitors; Pol iota primer extension, TAMRA/BHQ fluorescence; 1,500 compounds, 77% hits; note: potency is the fitted concentration of half-maximal effect
# Pol eta inh-2: Pol eta (human) inhibition, cherry-pick confirmation; shares compounds with Pol eta inh-1; Pol eta primer extension, TAMRA/BHQ fluorescence, 10 min; Potency, µM, actives largely listed as inhibitors; 2,600 compounds, 64% hits; AID 720502; note: potency is the fitted concentration of half-maximal effect
# WRN helicase inh-2: confirmation of human WRN helicase inhibitors; shares compounds with WRN helicase inh-1; WRN helicase DNA unwinding, fluorescence kinetic; Potency, µM (highest dose often 57.1 µM), without a hit: at the highest dose activity, negative = inhibition, usual class: inhibitors; 610 compounds, 63% hits; note: potency is the fitted concentration of half-maximal effect; nearly all actives have a fitted effect of over 65% in size
# TO DNA binding: counter-screen for WRN helicase inhibitors: DNA binding. shares compounds with WRN helicase inh-1. thiazole orange DNA binding displacement, fluorescence. Potency, µM (series often up to 57.1 µM), for the others: top-dose activity change, negative = inhibition, actives largely listed as inhibitors. 610 compounds, 10% hits. AID 720499;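 note: drop in dye fluorescence marks compound binding to DNA; potency is the fitted concentration of half-maximal effect; % is set by controls: 0 for no effect and ±100 for the full control effect; nearly all actives have a fitted effect of over 60% in size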
# BLM helicase inh: BLM helicase inhibition, WRN selectivity check | shares compounds with WRN helicase inh-1 | Potency, µM (doses to about 57.1 µM), inactives show at the top dose activity change, negative = inhibition, most hits filed as inhibitors | AID 720503 | Recombinant BLM helicase DNA unwinding, red fluorescence | 610 compounds, 60% hits; note: potency is the fitted concentration of half-maximal effect; nearly all actives have a fitted effect of over 60% in size
# The depositor's hits bear a star; u = inconclusive; x = no result given; [ ] = another dose, or the depositor's remark. Unless noted, calls come from the whole dose curve; as a rule, active = well fitted curve in the direction sought with a large enough effect; inconclusive = small, poorly fitted or top-dose-only effect, or another doubt; inactive = no such curve, though single readings can be large; an effect the other way counts as inactive or inconclusive.
SMILES,POLI inh,WRN helicase inh-1,FEN1 inhibitor,Pol beta inh-1,POLK inh,Pol eta inh-1,Pol iota confirm,others
O=C(Nc1ccc(-c2nc3ccccc3[nH]2)cc1)c1ccc(C(F)(F)F)cc1,x,x,x,x,x,x,u,
O=C(O)Cc1cccc(=O)c(O)c1C(=O)O,22.4µM*,u,u,x,u,3.98µM*,x,TbPGK inh=5.17µM*
CCOC(=O)C1CCCN(C(=O)c2ccc(NC(=O)c3nsc4ccccc34)cc2)C1 (centres undefined),8.4%,x,-16.2%,2.7%,-7.2%[60.1 µM],-21.0%,x,
N=c1n(CCO)c2ccccc2n1Cc1ccccc1F,3.0%,x,-2.7%,14.5%,-18.1%,-16.8%,x,
Cc1ccc(S(=O)(=O)c2c(Nc3ccc(C)c(C)c3)sc(C(=O)c3ccc4c(c3)OCO4)c2N)cc1,-7.6%,x,-5.8%,19.6%,-6.9%[60.1 µM],-5.2%,x,
O=C(NC1CCC(O)CC1)c1cc(-c2ccco2)nc2ccccc12 (centres undefined),35.5µM*,u,-23.8%,12.6µM*,u,25.1µM*,67*,Pol beta inh-2=28.2*;Klenow inh=-17.0;HIV RT inh=40.7;POLB valid=83.6*;Pol eta inh-2=75.7*
CCOCCCNC(=O)Cc1ccc(-n2c(CC)nc3cccnc32)cc1,25.3%,1.7%,-1.6%,21.7%,-2.0%,-18.5%,x,
Cc1csc2nc(COC(=O)c3cccc(NC(=O)c4cccc(Cl)c4)c3)cc(=O)n12,-8.4%,x,-1.6%,u,-13.5%[60.1 µM],-12.0%,x,
COc1ccc(CCN2CCC[C@H](CN3CCc4cc(OC)c(OC)cc4CC3=O)C2)cc1OC,x,x,x,x,10.0%[60.1 µM],x,x,
O=C(Oc1ccc2c(c1)OCO2)c1cc2c(s1)CCC2,5.01µM*,u,u,10µM*,20µM*,3.98µM*,18.9*,Pol beta inh-2=15.8*;Klenow inh=-31.0;HIV RT inh=30.0;TbPGK inh=u;Pol eta inh-2=67.5*
NNc1ccc([N+](=O)[O-])c2[nH][nH]c(=O)c12,x,20µM*,x,x,x,2µM*,x,TbPGK inh=2.59µM*
O=c1cc(O)c2sc3nc(-c4cccnc4)cc(C(F)(F)F)c3c2[nH]1,17.8µM*,u,u,12.6µM*,u,u,67*,Pol eta inh-2=u
CCn1c(CSc2nc3ccccc3s2)nnc1SCC(=O)c1ccc(O)c(O)c1,35.5µM*,u,-10.1%,4.47µM*,u,u,37.7*,Pol beta inh-2=2*;Klenow inh=-32.7;HIV RT inh=u;Pol eta inh-2=u;WRN helicase inh-2=1.36µM*;TO DNA binding=27.1µM*;BLM helicase inh=u
c1ccc(Nc2nc(-c3ccccc3)nc3ccccc23)cc1,47.6%,-3.9%,3.8%,37.5%,-0.1%,-17.2%,x,
CCC(Oc1ccccc1)C(=O)Nc1ccc(O)c(-c2nc3cc(C)ccc3o2)c1 (centres undefined),17.0%,x,0.7%,-3.9%,5.0%,x,x,
CCN(CC)c1ccc(Nc2nc(N3CCOCC3)c3ccccc3n2)cc1,u,-7.8%,-20.2%,1.6%,-2.4%,-1.9%,x,
Cc1noc(C)c1-c1ccc2ncnc(NCCN3CCOCC3)c2c1,x,x,x,x,2.9%[60.1 µM],x,x,
N#Cc1ccccc1Cn1c(=O)n(Cc2ccc(C(=O)NCc3ccco3)cc2)c(=O)c2sccc21,-5.7%,-11.4%,5.4%,u,-26.4%,-15.2%,x,
NC(Cc1ccccc1)C(O)c1ccco1 (centres undefined),21.1%,x,5.5%,x,-4.7%,x,x,
COc1ccccc1N1CCN(C(=O)Nc2cn(CC(C)C)c(=O)c3ccccc23)CC1,64.9%,x,3.5%,30.8%,-20.9%,-11.7%,x,
O=C(CSc1nnc(SCc2ccccc2)s1)N/N=C/C=C\c1ccco1,u,u,u,7.08µM*,28.2µM*,20µM*,42.3*,Pol eta inh-2=42.6*
O=C(O)CSCC(=O)Nc1ccc(-c2nc3ccccc3s2)cc1,-0.5%,-12.1%[11.6 µM],-11.3%,u,-11.7%,44.7µM*,x,TbPGK inh=u
Nc1ncc(N=Nc2cc(C(=O)O)ccc2Cl)s1,7.94µM*,-29.2%[11.6 µM],u,u,79.4µM*,12.6µM*,59.7*,Pol eta inh-2=21.3*
CCc1nnc(NC(=O)c2cc(-c3ccco3)nc3ccccc23)s1,1.26µM*,35.5µM*,u,8.91µM*,25.1µM*,15.8µM*,u,Pol beta inh-2=20*;Klenow inh=-10.6;HIV RT inh=33.1;Pol eta inh-2=75.7*;WRN helicase inh-2=u;TO DNA binding=24.1µM*;BLM helicase inh=1.92µM*
CCn1c(CSc2nnc(-c3ccncc3)n2CCOC)nc2cc(C(=O)O)ccc21,4.9%,u,u,u,-9.5%,u,x,
O=C(/C=C/c1cccc2ccccc12)c1ccncc1,-1.1%,u,-11.1%,6.9%,-3.1%,u,x,WRN helicase inh-2=-16.5%;TO DNA binding=-10.9%;BLM helicase inh=-13.9%
Cc1c2cnn(CC(=O)Nc3c(F)c(F)cc(F)c3F)c(=O)c2c(C)n1Cc1ccccc1F,17.8µM*,u,79.4µM*,6.31µM*,44.7µM*,39.8µM*,29.9*,Pol beta inh-2=6.31*;Klenow inh=-33.1;HIV RT inh=-6.0;Pol eta inh-2=60.1*;WRN helicase inh-2=19.2µM*;TO DNA binding=27.0%;BLM helicase inh=3.83µM*

# Assay outcomes as filed in PubChem BioAssay.
